The source made the active and inactive calls. Unless noted, how the calls were made is not given here.
Tests used:
[1] = compounds binding Alexa647 anti-His antibody – biochemical, small-molecule microarray, 635 nm fluorescence, artefact control for SMM control protein annotation, primary screen (AID 1128); conditions: higher = more signal;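 further: score merges feature fluorescence with signal-to-noise for each printed compound spot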
[2] = test system: Human papillomavirus type 1a E7 protein (residues 1-88); experiment: HPV1a E7 small-molecule binders, primary screen, biochemical, small-molecule microarray, residues 1-88, 635 nm (AID 1129); conditions: small-molecule microarray binding, fluorescence 635 nm; higher = more signal
[3] = biological target: Focal adhesion kinase 1 (Homo sapiens) (UniProt Q05397); experiment: PTK2 protein binding on printed compound slides – biochemical, small-molecule microarray, 635/667 nm fluorescence, BSA, DTT, primary screen (AID 1130); conditions: 635 nm fluorescence, higher = more signal;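 further: composite of spot emission at 667 nm and signal to noise over triplicate slides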
Focal adhesion kinase 1 (Homo sapiens), sequence (Q05397 whole entry, looked up): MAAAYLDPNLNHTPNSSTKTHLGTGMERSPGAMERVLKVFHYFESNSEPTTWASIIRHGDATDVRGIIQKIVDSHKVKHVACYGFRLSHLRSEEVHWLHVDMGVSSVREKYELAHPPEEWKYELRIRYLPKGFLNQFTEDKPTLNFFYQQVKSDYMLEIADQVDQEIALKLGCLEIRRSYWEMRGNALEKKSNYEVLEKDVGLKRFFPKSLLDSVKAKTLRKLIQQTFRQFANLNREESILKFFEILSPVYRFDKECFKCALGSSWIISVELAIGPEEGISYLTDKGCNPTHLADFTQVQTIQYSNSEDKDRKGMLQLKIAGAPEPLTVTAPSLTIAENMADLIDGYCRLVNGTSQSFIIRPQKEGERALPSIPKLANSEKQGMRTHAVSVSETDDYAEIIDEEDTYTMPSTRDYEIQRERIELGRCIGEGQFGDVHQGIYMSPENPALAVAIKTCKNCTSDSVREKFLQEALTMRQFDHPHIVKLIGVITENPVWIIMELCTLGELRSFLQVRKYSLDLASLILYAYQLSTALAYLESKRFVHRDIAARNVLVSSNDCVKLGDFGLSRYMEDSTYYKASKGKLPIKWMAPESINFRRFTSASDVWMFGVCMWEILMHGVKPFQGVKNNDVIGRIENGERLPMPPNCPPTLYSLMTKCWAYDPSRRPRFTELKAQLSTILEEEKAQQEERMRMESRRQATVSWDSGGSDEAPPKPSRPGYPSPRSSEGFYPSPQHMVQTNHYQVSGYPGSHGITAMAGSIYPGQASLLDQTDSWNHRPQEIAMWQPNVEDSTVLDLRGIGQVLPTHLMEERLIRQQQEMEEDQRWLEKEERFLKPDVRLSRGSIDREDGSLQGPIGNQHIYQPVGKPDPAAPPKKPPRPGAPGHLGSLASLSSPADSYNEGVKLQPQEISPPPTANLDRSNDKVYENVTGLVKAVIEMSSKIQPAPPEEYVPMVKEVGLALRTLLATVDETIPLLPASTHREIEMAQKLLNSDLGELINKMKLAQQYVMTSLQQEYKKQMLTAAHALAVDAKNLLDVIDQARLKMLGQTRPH

[4] = test system: Fibrinogen (Alexa647-labelled); experiment: Alexa647-fibrinogen binding to printed small molecules – biochemical, small-molecule microarray, 635/667 nm fluorescence, artefact control for SMM control-protein annotation, profiling panel (AID 1131); conditions: fibrinogen-A647 binding fluorescence, higher = more signal;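 further: z-score merges 667 nm fluorescence with per-spot signal-to-noise over triplicate slides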
[5] = biological target: Follistatin (Homo sapiens) (UniProt P19883); experiment: FST protein binding to printed compounds – biochemical, small-molecule microarray, 635/667 nm fluorescence, primary screen (AID 1132); conditions: 635 nm fluorescence, higher = more signal
Follistatin (Homo sapiens), sequence (P19883 whole entry, looked up): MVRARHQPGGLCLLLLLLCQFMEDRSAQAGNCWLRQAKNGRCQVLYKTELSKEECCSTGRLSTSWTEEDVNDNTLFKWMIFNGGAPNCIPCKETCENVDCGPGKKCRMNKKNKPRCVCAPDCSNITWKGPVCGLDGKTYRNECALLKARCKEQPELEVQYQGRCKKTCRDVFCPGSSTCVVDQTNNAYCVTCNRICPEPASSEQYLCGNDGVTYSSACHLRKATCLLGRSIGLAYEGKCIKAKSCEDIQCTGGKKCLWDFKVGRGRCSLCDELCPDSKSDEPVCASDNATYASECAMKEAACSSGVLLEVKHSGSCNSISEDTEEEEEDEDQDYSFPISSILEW

[6] = biological target: Fibroblast growth factor 2 (Homo sapiens) (UniProt P09038); experiment: basic fibroblast growth factor binding to printed compounds – biochemical, small-molecule microarray, 635/667 nm fluorescence, primary screen (AID 1133); conditions: FGF2, fluorescence 635/667, higher = more signal
Fibroblast growth factor 2 (Homo sapiens), sequence (P09038 whole entry, looked up): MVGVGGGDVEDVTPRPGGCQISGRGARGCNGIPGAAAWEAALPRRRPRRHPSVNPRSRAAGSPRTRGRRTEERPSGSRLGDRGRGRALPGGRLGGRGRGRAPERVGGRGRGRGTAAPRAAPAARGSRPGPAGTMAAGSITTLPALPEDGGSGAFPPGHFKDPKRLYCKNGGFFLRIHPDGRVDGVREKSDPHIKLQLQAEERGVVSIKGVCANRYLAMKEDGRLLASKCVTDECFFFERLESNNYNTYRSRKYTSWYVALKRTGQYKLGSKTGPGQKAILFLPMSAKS

[7] = JC-1 mitochondrial potential readout, lung cancer cells – cell-based, A549, JC-1 fluorescence, basal, 24 h, 100 nL, profiling panel (AID 1138); conditions: higher = more signal;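 further: A549 lung adenocarcinoma cells under basal conditions with no added stimulus; test concentration not given here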
[8] = test system: Lefty1; experiment: Lefty1 protein binding to printed compounds – biochemical, small-molecule microarray, 635/667 nm fluorescence, primary screen (AID 1139); conditions: fluorescence 635/667, higher = more signal
[9] = test system: wheat germ agglutinin (Triticum aestivum), Alexa647-labelled; experiment: Alexa647-WGA lectin binding to printed small molecules – biochemical, small-molecule microarray, 635/667 nm fluorescence, artefact control for SMM control-protein annotation, profiling panel (AID 1140); conditions: WGA-A647 binding, 635 nm fluorescence, higher = more signal;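 further: score merges 667 nm feature emission with signal to noise over triplicate slides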
[10] = biological target: Luciferin 4-monooxygenase (Photinus pyralis) (UniProt P08659); experiment: inhibition of purified Photinus pyralis luciferase – biochemical, luminescence, purified enzyme, 2006 set, primary screen (AID 1141); conditions: purified firefly luciferase, SteadyGlo luminescence, 30 min; higher = more signal, called active from +8 up or from −8 down;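 further: cell-free assay with purified firefly luciferase at 100 ng per well in PBS; test concentration not given here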
Luciferin 4-monooxygenase (Photinus pyralis), sequence (P08659 whole entry, looked up): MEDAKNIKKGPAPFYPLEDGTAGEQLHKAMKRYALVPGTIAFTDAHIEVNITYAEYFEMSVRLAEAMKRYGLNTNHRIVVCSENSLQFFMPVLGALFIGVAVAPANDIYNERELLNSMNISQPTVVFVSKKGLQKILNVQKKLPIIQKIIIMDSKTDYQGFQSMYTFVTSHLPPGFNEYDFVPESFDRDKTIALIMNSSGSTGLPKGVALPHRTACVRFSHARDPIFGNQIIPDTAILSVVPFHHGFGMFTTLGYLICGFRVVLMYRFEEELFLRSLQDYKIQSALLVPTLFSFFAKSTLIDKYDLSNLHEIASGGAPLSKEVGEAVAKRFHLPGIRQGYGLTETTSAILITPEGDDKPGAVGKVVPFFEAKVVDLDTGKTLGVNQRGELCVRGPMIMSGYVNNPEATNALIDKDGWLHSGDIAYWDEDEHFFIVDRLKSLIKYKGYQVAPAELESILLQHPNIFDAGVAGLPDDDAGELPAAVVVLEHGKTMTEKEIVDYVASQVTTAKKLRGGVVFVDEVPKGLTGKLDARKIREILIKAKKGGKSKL

[11] = test system: Wnt5a (protein binding on small-molecule microarray); experiment: small molecules binding Wnt5a protein – biophysical, small-molecule microarray, 635/667 nm fluorescence, primary screen (AID 1142); conditions: 635 nm fluorescence, higher = more signal;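 further: fluorescence read at 667 nm with signal to noise per printed feature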
[12] = ATP-based viability of Huh7 replicon cells – cell-based, CellTiter-Glo luminescence, basal, 48 h, cytotoxicity control for HCV replication inhibitor project, primary screen (AID 1143); conditions: higher = more signal, called active from +8 up or from −8 down;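 further: Huh7 hepatoma cells carrying a hepatitis C replication reporter with no stimulus; test concentration not given here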
[13] = Pseudomonas biofilm growth suppression – PAO1 strain, BacTiter-Glo luminescence, LB-PBS, primary screen (AID 1144); conditions: P. aeruginosa PAO1 biofilm, 12 h, higher = more signal
[14] = basal CRE-LacZ reporter activity in PC12 – cell-based, unstimulated, primary screen (AID 1145); conditions: no forskolin, luminescence, 4.5 h, higher = more signal, called active from +8 up or from −8 down
[15] = forskolin-driven CRE-LacZ activity in PC12 – cell-based, CRE-LacZ reporter, forskolin-stimulated, primary screen (AID 1146); conditions: luminescence, 4.5 h, higher = more signal, called active from +8 up or from −8 down;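 further: PC12 cells with 6xCRE LacZ reporter stimulated by forskolin 10 µM; beta-galactosidase reporter signal reflecting CREB driven transcription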
[16] = biological target: Streptavidin (Streptomyces avidinii) (UniProt P22629); experiment: compounds binding control protein streptavidin – biophysical, small-molecule microarray, 635/667 nm fluorescence, artefact control for SMM compound annotation, primary screen (AID 1147); conditions: higher = more signal;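 further: signal reflects streptavidin binding to arrayed compounds as a control protein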
Streptavidin (Streptomyces avidinii), sequence (P22629 whole entry, looked up): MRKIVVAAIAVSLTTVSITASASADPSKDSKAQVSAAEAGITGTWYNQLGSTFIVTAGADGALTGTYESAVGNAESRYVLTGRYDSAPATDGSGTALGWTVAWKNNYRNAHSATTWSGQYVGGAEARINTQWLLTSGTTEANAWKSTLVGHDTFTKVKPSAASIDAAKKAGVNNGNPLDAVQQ

[17] = probe aInhba binding on compound microarray – biochemical, small-molecule microarray, 635/667 nm fluorescence, primary screen (AID 1148); conditions: higher = more signal;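 further: score merges 667nm spot fluorescence with signal-to-noise for antibody binding to printed compounds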
[18] = biological target: Torsin-1A (Homo sapiens) (UniProt O14656); experiment: TOR1A wild-type binding on microarray – cell lysate, small-molecule microarray, lysate, 635/667 nm, primary screen (AID 1149); conditions: COS7 hTOR1A-WT lysate, 635 nm fluorescence, higher = more signal
Torsin-1A (Homo sapiens), sequence (O14656 whole entry, looked up): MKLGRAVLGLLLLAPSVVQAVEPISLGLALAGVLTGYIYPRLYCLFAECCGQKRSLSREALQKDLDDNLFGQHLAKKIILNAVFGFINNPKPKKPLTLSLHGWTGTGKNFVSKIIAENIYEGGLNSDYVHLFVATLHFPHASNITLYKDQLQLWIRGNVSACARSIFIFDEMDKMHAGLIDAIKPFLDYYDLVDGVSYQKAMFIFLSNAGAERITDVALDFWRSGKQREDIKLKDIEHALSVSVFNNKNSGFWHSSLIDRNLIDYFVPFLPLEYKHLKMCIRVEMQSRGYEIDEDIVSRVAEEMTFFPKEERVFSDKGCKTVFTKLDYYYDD

[19] = biological target: Torsin-1A (Homo sapiens) (UniProt O14656); experiment: torsin A mutant lysate binding on microarrays – cell lysate, small-molecule microarray, COS7 lysate, 635/667 nm fluorescence, primary screen (AID 1150); conditions: COS7 hTOR1A mutant lysate, 635 nm fluorescence, higher = more signal;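 further: score pools 667 nm emission and signal to noise measuring lysate protein binding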
[20] = test system: Sonic hedgehog protein (Shh); experiment: Sonic hedgehog microarray binding compounds – biochemical, small-molecule microarray, 635/667 nm fluorescence, primary screen (AID 1151); conditions: 635 nm fluorescence, higher = more signal;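 further: Shh protein binding to compounds spotted on small-molecule microarray slides; score combines spot fluorescence intensity with signal-to-noise across triplicate slides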

Compound | composite z-score [1] | composite z-score [2] | composite z-score [3] | composite z-score [4] | composite z-score [5] | composite z-score [6] | z-score [7] | composite z-score [8] | composite z-score [9] | z-score [10] | composite z-score [11] | z-score [12] | z-score [13] | z-score [14] | z-score [15] | composite z-score [16] | composite z-score [17] | composite z-score [18] | composite z-score [19] | composite z-score [20]
C[C@]1(C(=O)NCc2ccccc2)c2ccccc2C(=O)N(Cc2cc(F)cc(C(F)(F)F)c2)[C@H]1c1ccc(CO)cc1 | 0.84 | -0.184 | -0.349 | -0.582 | -1.13 | -0.278 | 0.916 | -1.14 | -0.566 | 0.585 (inactive) | -0.0261 | -1.8 (inactive) | -0.255 (inactive) | 0.0909 (inactive) | -0.323 (inactive) | -0.859 | 0.13 | -0.956 | -1.47 | -0.436
CC(C)C(O)C1C=CC2C(=O)N(c3ccccc3)C(=O)C2N1Nc1ccc(C#N)cc1 (stereo not given) | 1.68 | 1.14 | 0.0162 | 1.01 | 0.97 | 0.598 | 0.192 | -0.265 | 1.12 | -0.555 (inactive) | 0.612 | 0.388 (inactive) | -0.783 (inactive) | 0.629 (inactive) | 0.813 (inactive) | 0.761 | 0.388 | -0.0618 | 0.719 | 0.0011
COc1ccc([Si](C)(C)[C@H]2[C@H](CC(=O)N(CCO)Cc3ccccc3)O[C@@]3(C(=O)N(Cc4cccc(N5CCC5=O)c4)c4ccccc43)[C@@H]2C)cc1 | 2.18 | 1.03 | 0.222 | 0.279 | 1.12 | 1.68 | -0.166 | 1.33 | 0.767 | 0.272 (inactive) | 0.526 | -6.85 (inactive) | -0.216 (inactive) | 0.469 (inactive) | -0.854 (inactive) | 0.0587 | -0.0221 | 0.795 | 0.278 | 2.05
COCCOC(=O)N1C(=O)[C@@]2(c3cc(C#CCCO)ccc31)[C@H](c1ccc(O)cc1)N1[C@H](c3ccccc3)[C@H](c3ccccc3)OC(=O)[C@H]1[C@@H]2C(N)=O | 3.05 | 0.215 | 0.0329 | 0.19 | 0.931 | 0.347 | -0.444 | 0.296 | 0.0204 | 0.028 (inactive) | 0.453 | -0.209 (inactive) | 0.393 (inactive) | 0.48 (inactive) | 0.73 (inactive) | -0.656 | 0.0388 | 0.553 | 0.883 | 0.493
Cc1ccc(F)cc1S(=O)(=O)N[C@@H]1CCN(Cc2ccc(-c3ccccc3)cc2)C1 | -0.0798 | 0.517 | 0.377 | -0.0516 | 0.646 | 0.424 | 0.225 | 0.292 | -0.108 | 0.715 (inactive) | 0.116 | -6.41 (inactive) | 0.00325 (inactive) | 6.48 (inactive) | 0.959 (inactive) | -0.164 | -0.128 | 0.606 | 0.743 | 0.98

From PubChem BioAssay
